ChEMBL document CHEMBL1961873, “Compounds: GSK PKIS; Assays: Nanosyn kinase panel” (2012)
Values joined by “and” are separate entries in the source; they are usually repeats but may differ in a detail not shown here. Equal entries are not always repeated.

Columns and labels:
[1] = biological target: Mitogen-activated protein kinase kinase kinase kinase 4 (Homo sapiens) (UniProt O95819); conditions: at 1 µM;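 note: reported figure is an averaged inhibition value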
[2] = biological target: Dual specificity mitogen-activated protein kinase kinase 1 (Homo sapiens) (UniProt Q02750); conditions: at 0.1 µM
[3] = biological target: Dual specificity mitogen-activated protein kinase kinase 1 (Homo sapiens) (UniProt Q02750); conditions: at 1 µM
[4] = biological target: Misshapen-like kinase 1 (Homo sapiens) (UniProt Q8N4C8); conditions: at 0.1 µM
Chain of Misshapen-like kinase 1 (Homo sapiens) (Q8N4C8 whole entry, looked up): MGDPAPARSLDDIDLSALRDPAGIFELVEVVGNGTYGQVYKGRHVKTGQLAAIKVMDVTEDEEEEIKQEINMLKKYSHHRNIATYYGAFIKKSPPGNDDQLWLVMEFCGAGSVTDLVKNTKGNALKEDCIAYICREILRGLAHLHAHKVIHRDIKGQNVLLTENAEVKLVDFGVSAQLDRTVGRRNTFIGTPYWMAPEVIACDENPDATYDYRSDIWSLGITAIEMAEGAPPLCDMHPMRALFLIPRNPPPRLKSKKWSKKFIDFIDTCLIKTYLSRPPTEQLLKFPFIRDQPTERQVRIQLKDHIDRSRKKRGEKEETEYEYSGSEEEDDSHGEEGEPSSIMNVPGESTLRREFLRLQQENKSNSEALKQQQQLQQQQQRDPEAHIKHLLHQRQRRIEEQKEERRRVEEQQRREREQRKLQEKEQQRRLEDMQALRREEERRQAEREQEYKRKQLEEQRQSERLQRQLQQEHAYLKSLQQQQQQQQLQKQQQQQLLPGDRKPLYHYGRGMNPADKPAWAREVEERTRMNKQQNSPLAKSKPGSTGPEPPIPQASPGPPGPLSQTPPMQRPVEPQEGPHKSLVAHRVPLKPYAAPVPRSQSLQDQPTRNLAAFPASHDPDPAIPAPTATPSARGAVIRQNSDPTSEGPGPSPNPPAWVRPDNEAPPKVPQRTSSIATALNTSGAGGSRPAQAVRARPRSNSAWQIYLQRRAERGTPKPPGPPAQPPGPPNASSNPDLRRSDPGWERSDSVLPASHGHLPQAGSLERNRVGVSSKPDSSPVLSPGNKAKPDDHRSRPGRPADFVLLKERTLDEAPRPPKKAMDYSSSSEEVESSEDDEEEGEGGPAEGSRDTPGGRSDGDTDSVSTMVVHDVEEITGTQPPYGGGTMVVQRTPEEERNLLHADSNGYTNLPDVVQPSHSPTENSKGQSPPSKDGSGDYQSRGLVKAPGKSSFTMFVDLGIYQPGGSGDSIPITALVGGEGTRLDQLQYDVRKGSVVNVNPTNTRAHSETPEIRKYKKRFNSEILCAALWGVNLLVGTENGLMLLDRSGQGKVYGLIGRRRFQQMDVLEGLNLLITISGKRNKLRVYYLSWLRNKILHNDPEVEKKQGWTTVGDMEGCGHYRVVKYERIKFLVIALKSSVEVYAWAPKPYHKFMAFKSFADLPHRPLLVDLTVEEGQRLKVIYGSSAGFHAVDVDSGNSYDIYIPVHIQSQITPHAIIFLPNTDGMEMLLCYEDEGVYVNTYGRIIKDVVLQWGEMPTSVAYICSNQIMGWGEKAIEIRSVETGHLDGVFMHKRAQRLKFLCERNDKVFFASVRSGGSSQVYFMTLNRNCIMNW

[5] = biological target: Misshapen-like kinase 1 (Homo sapiens) (UniProt Q8N4C8); conditions: at 1 µM
[6] = biological target: T1, Serine/threonine-protein kinase 4 (Homo sapiens) (UniProt Q13043); conditions: at 0.1 µM
T1 sequence (whole entry): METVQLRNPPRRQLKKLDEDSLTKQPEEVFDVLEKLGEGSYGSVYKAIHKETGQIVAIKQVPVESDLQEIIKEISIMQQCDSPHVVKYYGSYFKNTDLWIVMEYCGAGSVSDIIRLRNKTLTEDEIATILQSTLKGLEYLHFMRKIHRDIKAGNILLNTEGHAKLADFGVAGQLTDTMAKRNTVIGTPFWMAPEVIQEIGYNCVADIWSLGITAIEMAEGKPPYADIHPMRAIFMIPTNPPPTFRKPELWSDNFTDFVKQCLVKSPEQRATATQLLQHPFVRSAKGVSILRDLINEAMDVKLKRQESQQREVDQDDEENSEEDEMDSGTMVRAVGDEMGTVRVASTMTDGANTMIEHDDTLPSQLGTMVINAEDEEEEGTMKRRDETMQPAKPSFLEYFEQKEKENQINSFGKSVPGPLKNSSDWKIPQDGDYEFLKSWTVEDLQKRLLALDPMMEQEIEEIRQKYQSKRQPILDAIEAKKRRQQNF

[7] = biological target: T1, Serine/threonine-protein kinase 4 (Homo sapiens); conditions: at 1 µM
[8] = biological target: T2, Serine/threonine-protein kinase 3 (Homo sapiens) (UniProt Q13188); conditions: at 0.1 µM
T2 sequence (whole entry): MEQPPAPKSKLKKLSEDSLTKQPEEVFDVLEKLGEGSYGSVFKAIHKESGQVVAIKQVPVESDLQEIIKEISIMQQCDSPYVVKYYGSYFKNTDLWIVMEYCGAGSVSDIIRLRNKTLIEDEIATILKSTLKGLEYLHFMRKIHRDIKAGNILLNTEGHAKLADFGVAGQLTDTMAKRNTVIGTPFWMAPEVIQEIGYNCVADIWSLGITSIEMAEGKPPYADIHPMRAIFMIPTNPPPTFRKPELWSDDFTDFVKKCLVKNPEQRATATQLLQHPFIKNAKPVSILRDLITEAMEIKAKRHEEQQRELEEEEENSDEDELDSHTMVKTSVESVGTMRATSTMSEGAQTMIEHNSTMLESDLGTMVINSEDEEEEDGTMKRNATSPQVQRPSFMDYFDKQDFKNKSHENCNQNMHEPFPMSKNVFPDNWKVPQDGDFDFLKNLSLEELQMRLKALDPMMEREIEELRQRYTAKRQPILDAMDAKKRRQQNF

[9] = biological target: T2, Serine/threonine-protein kinase 3 (Homo sapiens); conditions: at 1 µM
[10] = biological target: Serine/threonine-protein kinase 26 (Homo sapiens) (UniProt Q9P289); conditions: at 0.1 µM
Chain of Serine/threonine-protein kinase 26 (Homo sapiens) (Q9P289 2-416 limits assumed): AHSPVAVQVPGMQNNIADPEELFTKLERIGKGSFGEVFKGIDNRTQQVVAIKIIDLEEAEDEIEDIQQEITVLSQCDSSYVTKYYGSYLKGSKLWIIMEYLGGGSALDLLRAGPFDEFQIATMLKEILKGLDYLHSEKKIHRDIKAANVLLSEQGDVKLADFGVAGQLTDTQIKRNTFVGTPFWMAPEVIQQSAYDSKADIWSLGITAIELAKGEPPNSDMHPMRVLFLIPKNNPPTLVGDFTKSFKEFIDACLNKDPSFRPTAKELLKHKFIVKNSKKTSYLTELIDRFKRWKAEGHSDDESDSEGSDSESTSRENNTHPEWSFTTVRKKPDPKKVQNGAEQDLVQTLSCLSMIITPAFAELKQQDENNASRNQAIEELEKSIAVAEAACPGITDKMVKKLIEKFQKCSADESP

[11] = biological target: Serine/threonine-protein kinase 26 (Homo sapiens) (UniProt Q9P289); conditions: at 1 µM
[12] = biological target: Serine/threonine-protein kinase PAK 1 (Homo sapiens) (UniProt Q13153); conditions: at 0.1 µM
Chain of Serine/threonine-protein kinase PAK 1 (Homo sapiens) (Q13153 whole entry): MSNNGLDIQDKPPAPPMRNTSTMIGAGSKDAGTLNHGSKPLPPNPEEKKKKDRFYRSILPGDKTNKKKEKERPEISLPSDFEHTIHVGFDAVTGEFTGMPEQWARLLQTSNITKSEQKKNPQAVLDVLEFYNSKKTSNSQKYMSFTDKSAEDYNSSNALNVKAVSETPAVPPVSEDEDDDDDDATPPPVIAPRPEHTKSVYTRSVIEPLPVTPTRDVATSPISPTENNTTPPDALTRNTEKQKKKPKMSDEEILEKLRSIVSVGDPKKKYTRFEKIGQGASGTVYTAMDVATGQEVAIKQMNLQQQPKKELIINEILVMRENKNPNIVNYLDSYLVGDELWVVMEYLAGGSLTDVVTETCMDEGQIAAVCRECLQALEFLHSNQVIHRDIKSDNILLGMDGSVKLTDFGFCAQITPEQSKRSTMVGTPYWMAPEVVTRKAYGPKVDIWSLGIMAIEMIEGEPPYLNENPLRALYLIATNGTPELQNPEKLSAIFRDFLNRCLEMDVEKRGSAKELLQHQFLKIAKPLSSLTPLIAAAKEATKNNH

[13] = biological target: Serine/threonine-protein kinase PAK 1 (Homo sapiens) (UniProt Q13153); conditions: at 1 µM
[14] = biological target: Serine/threonine-protein kinase PAK 2 (Homo sapiens) (UniProt Q13177); conditions: at 0.1 µM
[15] = biological target: Serine/threonine-protein kinase PAK 2 (Homo sapiens) (UniProt Q13177); conditions: at 1 µM
[16] = biological target: Serine/threonine-protein kinase PAK 3 (Homo sapiens) (UniProt O75914); conditions: at 0.1 µM
Chain of Serine/threonine-protein kinase PAK 3 (Homo sapiens) (O75914 whole entry, looked up): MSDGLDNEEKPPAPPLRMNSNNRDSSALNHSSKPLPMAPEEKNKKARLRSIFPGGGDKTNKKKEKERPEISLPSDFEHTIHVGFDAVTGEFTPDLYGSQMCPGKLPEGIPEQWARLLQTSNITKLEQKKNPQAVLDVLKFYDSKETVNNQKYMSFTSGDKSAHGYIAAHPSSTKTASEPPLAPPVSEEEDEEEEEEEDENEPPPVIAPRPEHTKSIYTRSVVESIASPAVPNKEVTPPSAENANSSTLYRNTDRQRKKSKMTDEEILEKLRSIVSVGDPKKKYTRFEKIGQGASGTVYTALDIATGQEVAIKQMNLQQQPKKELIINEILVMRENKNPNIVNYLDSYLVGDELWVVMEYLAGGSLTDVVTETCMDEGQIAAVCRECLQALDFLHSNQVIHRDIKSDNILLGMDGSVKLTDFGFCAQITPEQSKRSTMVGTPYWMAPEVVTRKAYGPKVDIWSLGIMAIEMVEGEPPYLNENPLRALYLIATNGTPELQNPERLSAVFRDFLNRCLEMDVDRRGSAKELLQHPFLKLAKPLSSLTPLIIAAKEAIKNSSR

[17] = biological target: Serine/threonine-protein kinase PAK 3 (Homo sapiens) (UniProt O75914); conditions: at 1 µM
[18] = biological target: Serine/threonine-protein kinase PAK 5 (Homo sapiens) (UniProt Q9P286); conditions: at 0.1 µM
[19] = biological target: Serine/threonine-protein kinase PAK 5 (Homo sapiens) (UniProt Q9P286); conditions: at 1 µM
[20] = biological target: Serine/threonine-protein kinase PAK 6 (Homo sapiens) (UniProt Q9NQU5); conditions: at 0.1 µM;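 note: mean PAK6 inhibition reported from the GSK PKIS screen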
Chain of Serine/threonine-protein kinase PAK 6 (Homo sapiens) (Q9NQU5 whole entry, looked up): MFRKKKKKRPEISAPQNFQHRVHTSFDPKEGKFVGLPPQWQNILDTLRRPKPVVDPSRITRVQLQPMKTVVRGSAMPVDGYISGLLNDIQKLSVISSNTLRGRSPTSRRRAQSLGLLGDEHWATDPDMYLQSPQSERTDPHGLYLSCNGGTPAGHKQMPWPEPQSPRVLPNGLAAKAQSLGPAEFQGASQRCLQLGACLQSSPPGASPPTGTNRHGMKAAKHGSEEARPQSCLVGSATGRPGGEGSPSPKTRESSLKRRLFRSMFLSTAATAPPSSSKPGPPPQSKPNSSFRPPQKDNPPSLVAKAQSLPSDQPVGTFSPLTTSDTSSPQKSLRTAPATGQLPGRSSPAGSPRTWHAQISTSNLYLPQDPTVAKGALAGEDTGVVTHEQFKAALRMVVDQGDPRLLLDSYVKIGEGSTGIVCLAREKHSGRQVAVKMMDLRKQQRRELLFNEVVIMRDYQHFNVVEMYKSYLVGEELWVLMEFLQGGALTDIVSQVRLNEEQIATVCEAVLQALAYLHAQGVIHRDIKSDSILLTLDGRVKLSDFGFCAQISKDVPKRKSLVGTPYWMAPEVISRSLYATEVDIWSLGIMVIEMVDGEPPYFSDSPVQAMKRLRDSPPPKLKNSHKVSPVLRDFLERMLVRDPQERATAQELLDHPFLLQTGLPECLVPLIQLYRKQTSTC

Chain of Mitogen-activated protein kinase kinase kinase kinase 4 (Homo sapiens) (O95819 2-1239 limits assumed): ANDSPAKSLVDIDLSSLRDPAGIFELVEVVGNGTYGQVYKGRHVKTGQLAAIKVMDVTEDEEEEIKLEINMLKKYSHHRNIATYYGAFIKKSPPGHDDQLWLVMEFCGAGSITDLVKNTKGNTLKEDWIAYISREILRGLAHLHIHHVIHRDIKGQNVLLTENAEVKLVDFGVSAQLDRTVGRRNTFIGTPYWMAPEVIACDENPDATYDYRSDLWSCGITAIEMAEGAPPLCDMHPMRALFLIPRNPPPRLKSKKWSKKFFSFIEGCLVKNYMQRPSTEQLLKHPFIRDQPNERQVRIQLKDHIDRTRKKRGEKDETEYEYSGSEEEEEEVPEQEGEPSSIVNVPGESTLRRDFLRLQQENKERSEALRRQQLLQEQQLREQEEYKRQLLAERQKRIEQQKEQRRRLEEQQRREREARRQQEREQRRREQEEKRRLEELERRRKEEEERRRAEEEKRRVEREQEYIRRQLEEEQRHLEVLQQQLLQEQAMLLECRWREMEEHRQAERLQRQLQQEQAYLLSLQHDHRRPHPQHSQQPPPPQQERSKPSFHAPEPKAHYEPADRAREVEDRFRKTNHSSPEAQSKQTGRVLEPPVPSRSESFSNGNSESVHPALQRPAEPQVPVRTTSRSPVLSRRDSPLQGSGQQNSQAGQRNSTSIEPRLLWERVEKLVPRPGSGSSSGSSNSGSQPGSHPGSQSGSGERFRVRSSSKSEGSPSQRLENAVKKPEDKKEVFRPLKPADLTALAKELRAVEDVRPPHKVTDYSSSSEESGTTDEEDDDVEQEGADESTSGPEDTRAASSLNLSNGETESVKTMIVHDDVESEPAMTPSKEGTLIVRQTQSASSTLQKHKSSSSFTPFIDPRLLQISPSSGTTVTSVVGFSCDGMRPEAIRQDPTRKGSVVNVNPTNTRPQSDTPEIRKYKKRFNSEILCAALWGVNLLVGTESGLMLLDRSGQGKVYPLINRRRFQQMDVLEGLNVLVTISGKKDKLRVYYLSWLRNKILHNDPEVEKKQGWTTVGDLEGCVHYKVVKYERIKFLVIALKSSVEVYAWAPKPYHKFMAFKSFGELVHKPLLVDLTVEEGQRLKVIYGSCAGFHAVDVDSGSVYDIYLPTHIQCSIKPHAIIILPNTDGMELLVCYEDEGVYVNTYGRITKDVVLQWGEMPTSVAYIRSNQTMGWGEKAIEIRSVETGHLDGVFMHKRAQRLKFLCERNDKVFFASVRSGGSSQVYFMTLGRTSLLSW

Row | SMILES | inhibition [1] | inhibition [2] | inhibition [3] | inhibition [4] | inhibition [5] | inhibition [6] | inhibition [7] | inhibition [8] | inhibition [9] | inhibition [10] | inhibition [11] | inhibition [12] | inhibition [13] | inhibition [14] | inhibition [15] | inhibition [16] | inhibition [17] | inhibition [18] | inhibition [19] | inhibition [20]
1 | COc1ccc(-c2nn3ncccc3c2-c2ccnc(Nc3ccc(F)c(F)c3)n2)cc1 | 16.4% | 6.07% | 3.87% | 9.98% | 13.8% | 6.88% | 11.6% | 5.53% | 10.2% | -0.41% | 0.76% | 3.1% | 5.49% | 1.93% | 0.93% | 2.36% | 5.12% | 3.31% | 0.77% | 5.78%
2 | Nc1nccc(-c2c(-c3ccc(F)cc3)ncn2C2CCNCC2)n1 | 11.7% and 20.6% | -1.59% and 0.76% | 1.41% and 5.84% | -0.88% and 2.53% | 6.74% and 17% | -3.42% and 0.28% | -0.43% and 1.1% | -3.39% and 1.21% | 1.14% and 0.77% | 0.83% and -0.54% | 5.19% and 1.66% | -3.53% and -3.93% | -2.75% and -0.14% | -3.09% and 0.25% | -2.02% and 1.56% | -4.58% and -1.23% | -3.86% and -0.28% | -9.21% and 0.56% | -3.77% and 2.85% | -8.03% and 2.08%
3 | Cc1cc(O)cc(C)c1/C=C/c1cncc(C(=O)OC(C)(C)C)c1 | 15.2% | 4.02% | 3.99% | 6.01% | 9.55% | 3.56% | 8.26% | 2.81% | 6.28% | 0.35% | 2.31% | 5.41% | 2.7% | -0.11% | 0.96% | 2.25% | 2.76% | 0.52% | 4.26% | 2.02%
4 | Cc1cc(O)cc(C)c1/C=C/c1cncc(C(N)=O)c1 | 13.9% | 2.17% | 3.39% | 4.8% | 7.34% | 2.44% | 7.28% | 2.17% | 4.31% | -0.63% | -0.01% | 1.07% | 3.22% | 0.07% | -0.24% | 2.43% | 2.79% | 9.11% | 0.51% | 9.09%
5 | CC(C)c1ccc(-c2cc(-c3c[nH]nc3-c3ccccn3)ccn2)cc1 | 53.8% | 0.36% | 2.47% | 7.67% | 37.6% | 0.63% | -0.98% | 1.18% | 0.64% | 0.06% | 3.31% | 1.09% | -1.39% | 0.93% | -0.21% | -0.3% | 0.21% | -1.29% | -0.36% | 2.8%
6 | Cn1c(-c2nonc2N)nc2cnccc21 | 26.2% | 4.67% | 4.45% | 5.83% | 16.6% | 3.91% | 3.75% | 4.04% | 5.05% | -0.57% | -1.1% | 5.69% | 9.42% | 1.04% | 0.39% | 3.23% | 2.69% | -1.86% | -0.53% | 3.95%
7 | NS(=O)(=O)c1cccc(N/C=C2\C(=O)Nc3ccccc32)c1 | 78.2% | 4.87% | 5.35% | 18.4% | 70.2% | 7.24% | 26.1% | 5.78% | 21.2% | -1.63% | -1.86% | 5.24% | 8.78% | 1.76% | 2.04% | 4.81% | 4.94% | -8.13% | -8.7% | 3.85%
8 | Nc1ncnc2occ(-c3ccc(NC(=O)Nc4cc(C(F)(F)F)ccc4F)cc3)c12 | 22.3% and 6.15% | 1.15% and -1.72% | 2.3% and 0.44% | 6.26% and -2.13% | 19.9% and 2.27% | 4.27% and -2.54% | 8.75% and 0.44% | 4.42% and -3.89% | 6.36% and -2.2% | 0.12% and -0.14% | 1.08% and -2.02% | 3.44% and -1.9% | 4.36% and -1.17% | 0.88% and -1% | 1.23% and -1.68% | 2.44% and -2.03% | 1.87% and -1.59% | -0.44% and -3.26% | -2.53% and -0.87% | 1.24%
9 | Cc1nnc(-c2cccc(-c3ccc(C(=O)NCC4CC4)cc3)c2)o1 | 14.1% | 8.77% | 4.7% | 7.95% | 14.7% | 8.49% | 9.93% | 10.6% | 10.4% | -0.42% | 0.39% | 9.41% | 10.5% | 2.54% | 3.86% | 7.07% | 5.35% | 4.12% | 2.3% | 4.58%
10 | O=C(Nc1n[nH]c2nnc(-c3cccnc3)cc12)C1CC1 | 20.3% | 0.74% | 3.42% | 1.29% | 13.1% | -0.95% | -0.48% | -2.99% | -0.37% | 0.94% | 1.72% | -0.56% | 2.67% | -0.8% | -0.23% | -0.23% | 0.64% | -4.39% | -1.42% | -7.92%
11 | CC1(C)CC(n2cnc(-c3ccc(F)cc3)c2-c2ccnc(N)n2)CC(C)(C)N1 | 2.96% | 1.4% | 1.04% | 1.2% | 4.78% | -3.13% | -0.15% | -0.38% | -1.38% | -0.28% | -4.55% | 0.1% | 2.11% | -0.56% | 0.36% | 0.33% | 0.79% | 4.67% | 0.79% | 1.59%
12 | CN1CCN(Cc2ccc(-c3cc4ncnc(Nc5ccc(OCc6cccc(F)c6)c(Cl)c5)c4s3)o2)CC1 | 8.74% and 16.5% | 3.63% and 7.76% | 3.91% and 8.23% | 4.62% and 8.19% | 7.44% and 13.7% | 2.15% and 5.51% | 5.38% and 9.4% | 1.94% and 6.66% | 4.21% and 9.14% | -0.84% and -1.22% | -2.57% and -0.01% | 6.52% and 11.3% | 6.39% and 9.31% | 0.62% and 1.36% | 1.83% and 3.59% | 3.14% and 6.57% | 5.4% and 6.56% | 2.6% | 5.21% | -1.82%
13 | CCCNc1cccc(-n2ncc3c(N/N=C/c4ccncc4)ncnc32)c1 | 44.1% | 1.7% | 2.07% | 5.44% | 35.9% | 4.12% | 12.3% | 5.92% | 9.89% | 1.77% | -1.3% | -0.99% | -0.69% | 0.12% | -0.31% | 1.59% | 1.61% | 8.4% | 5.05% | 16.9%
